Data: PubChem BioAssay (NCATS)
Inconclusive results are not listed. Calls of active or inactive are those of the source. Unless noted, calls come from the whole dose curve; as a rule, active = well fitted curve in the direction sought with a large enough effect; inconclusive = small, poorly fitted or top-dose-only effect, or another doubt; inactive = no such curve, though single readings can be large; an effect the other way counts as inactive or inconclusive.

Columns and labels:
[1] = molecular target: Lysosomal acid glucosylceramidase (Homo sapiens) (UniProt P04062); assay: Glucocerebrosidase-p2 (AID 348; in the data active = potency below about 10 µM; note: potency is the fitted concentration of half-maximal effect); settings: purified GBA, blue fluorogenic substrate, 40 min
Lysosomal acid glucosylceramidase (Homo sapiens), sequence (P04062 whole entry, looked up): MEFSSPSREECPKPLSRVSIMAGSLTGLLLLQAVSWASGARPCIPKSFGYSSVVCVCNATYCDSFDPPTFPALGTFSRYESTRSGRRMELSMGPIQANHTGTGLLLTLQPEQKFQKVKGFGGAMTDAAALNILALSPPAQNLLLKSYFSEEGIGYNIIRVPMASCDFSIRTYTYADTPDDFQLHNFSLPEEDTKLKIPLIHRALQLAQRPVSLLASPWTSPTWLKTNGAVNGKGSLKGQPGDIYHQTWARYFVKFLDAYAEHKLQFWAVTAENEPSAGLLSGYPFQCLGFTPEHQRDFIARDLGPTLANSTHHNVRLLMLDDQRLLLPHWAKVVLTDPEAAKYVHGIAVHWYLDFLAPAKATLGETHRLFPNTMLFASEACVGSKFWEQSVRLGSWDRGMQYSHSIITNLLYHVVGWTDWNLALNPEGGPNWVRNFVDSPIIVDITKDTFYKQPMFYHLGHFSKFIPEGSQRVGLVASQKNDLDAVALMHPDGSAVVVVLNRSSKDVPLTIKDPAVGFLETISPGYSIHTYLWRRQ
Outline: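 Normal human glucocerebrosidase (0.2 nM) with blue fluorogenic substrate (80 uM final) in citrate/phosphate pH 5.9 with 10mM sodium taurocholate, 0.01% tween-20; 40 min RT, NaOH/glycine stop; fluorescence Ex 365/Em 440; AC50 from a titration from 0.6 nM upwards.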

[2] = AP1 Signaling Pathway (AID 357; active = well fitted curve in either direction with a large enough effect, not every such curve was filed as active; note: % is set by controls: 0 for no effect and ±100 for the full control effect); settings: ME-180 AP-1-bla reporter, EGF-induced, beta-lactamase ratio, 5 h; at 7.69 µM (top of the series) unless noted
Outline: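 AP-1-bla ME-180 cells with beta-lactamase reporter under AP-1 response element, stimulated with EC50 EGF; compounds titrated, 5 hours at 37 degrees Celsius. CCF4 read at 460/530 nm ratio; positive and negative modulators judged by AC50.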

[3] = NFAT Signaling Pathway (AID 444; active = well fitted curve in either direction with a large enough effect, not every such curve was filed as active;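 note: carbachol stimulus at about its EC50 of 1 µM final; % is set by controls: 0 for no effect and ±100 for the full control effect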); settings: Jurkat NFAT-bla M1, carbachol, beta-lactamase ratio, 5 h; at 7.69 µM (top of the series) unless noted
Outline: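 Jurkat cells carrying an NFAT-driven β-lactamase reporter and co-transfected muscarinic M1 receptor were treated with compound plus carbachol (1 uM final, an EC50 level) for 5 h at 37 °C. CCF4 loading followed for 1 h at RT; 460/530 nm ratio gave %activity.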

[4] = Stat Signaling Pathway (AID 446; active = well fitted curve in either direction with a large enough effect, not every such curve was filed as active;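 note: ME-180 cervical cancer cells given 40 pM IL-6 alongside compound; SIE-controlled beta-lactamase reporter measured as 460/530 nm FRET emission ratio; % is set by controls: 0 for no effect and ±100 for the full control effect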); settings: ME-180 (cervical carcinoma) SIE beta-lactamase reporter, IL-6 stimulated, 5 h; at 7.69 µM (top of the series) unless noted
Outline: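 Emission at 460 and 530 nm (excitation 405 nm) reports SIE-controlled beta-lactamase in ME-180 cells. Cells received compound with 40 pM IL-6 for 5 hrs at 37 C; data scaled between 300 pM IL-6 and 125 nM JAK-inhibitor controls.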

[5] = molecular target: Glucocorticoid receptor (Homo sapiens) (UniProt P04150); assay: GR-GFP Redistribution (AID 450;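 active = compounds whose dose series gives a full or clear partial fitted curve of increased nuclear translocation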; note: potency is the fitted concentration of half-maximal effect); settings: U2OS GR-GFP nuclear translocation, laser cytometry, 2 h
Glucocorticoid receptor (Homo sapiens), sequence (P04150 whole entry, looked up, the tested form may be a part): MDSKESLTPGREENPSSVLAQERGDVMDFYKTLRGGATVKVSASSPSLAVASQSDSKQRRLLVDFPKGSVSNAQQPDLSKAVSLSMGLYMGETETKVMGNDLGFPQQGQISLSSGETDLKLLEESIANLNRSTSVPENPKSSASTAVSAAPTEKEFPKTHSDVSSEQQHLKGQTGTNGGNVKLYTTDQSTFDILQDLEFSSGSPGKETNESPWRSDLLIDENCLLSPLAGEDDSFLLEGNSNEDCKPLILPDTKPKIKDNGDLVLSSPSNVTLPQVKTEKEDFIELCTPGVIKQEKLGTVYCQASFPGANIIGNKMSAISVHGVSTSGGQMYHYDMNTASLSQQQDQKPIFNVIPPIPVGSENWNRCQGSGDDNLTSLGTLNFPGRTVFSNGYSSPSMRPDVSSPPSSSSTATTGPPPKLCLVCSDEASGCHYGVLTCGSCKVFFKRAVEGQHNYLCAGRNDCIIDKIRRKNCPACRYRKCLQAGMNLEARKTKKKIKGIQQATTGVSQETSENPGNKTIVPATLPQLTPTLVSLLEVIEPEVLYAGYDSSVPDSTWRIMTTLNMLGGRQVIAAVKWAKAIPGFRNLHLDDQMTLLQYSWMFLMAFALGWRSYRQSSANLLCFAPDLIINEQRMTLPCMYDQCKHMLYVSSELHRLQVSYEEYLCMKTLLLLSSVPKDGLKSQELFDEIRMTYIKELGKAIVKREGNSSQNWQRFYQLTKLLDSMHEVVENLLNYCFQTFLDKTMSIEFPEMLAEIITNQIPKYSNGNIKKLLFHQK

[6] = molecular target: Mitogen-activated protein kinase 10 (Mus musculus) (UniProt Q61831); assay: JNK3 AlphaScreen Assay (AID 530; active = well fitted curve in either direction with a large enough effect, not every such curve was filed as active;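 note: kinase came from lysate of stimulated human HepG2 cells; signal reports phosphorylation of biotinylated GST-cJun 1-79 at Ser73 with 10 µM ATP; % is set by controls: 0 for no effect and ±100 for the full control effect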); settings: JNK3 lysate, c-Jun phosphorylation; series mostly up to 57.1 µM
Outline: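 Phosphorylation of biotinylated GST-cJun(1-79) at Ser73 is measured by AlphaScreen proximity luminescence. Enzyme is JNK3 in HepG2 lysates activated with interleukin-1beta and tumor necrosis factor alpha; ATP is 10 uM final.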

[7] = molecular target: 3',5'-cyclic-AMP phosphodiesterase 4B (Homo sapiens) (UniProt Q07343); assay: qHTS Assay for Inhibitors of PDE-IV (AID 607; active = well fitted activation curve with a large enough effect in the main read-out, with a control signal flat, not every such curve was filed as active; note: % of control where 0% means no effect); settings: HEK293 ACTOne CNG channel cells, membrane potential fluorescence; series mostly up to 22.9 µM
3',5'-cyclic-AMP phosphodiesterase 4B (Homo sapiens), sequence (Q07343 whole entry, looked up): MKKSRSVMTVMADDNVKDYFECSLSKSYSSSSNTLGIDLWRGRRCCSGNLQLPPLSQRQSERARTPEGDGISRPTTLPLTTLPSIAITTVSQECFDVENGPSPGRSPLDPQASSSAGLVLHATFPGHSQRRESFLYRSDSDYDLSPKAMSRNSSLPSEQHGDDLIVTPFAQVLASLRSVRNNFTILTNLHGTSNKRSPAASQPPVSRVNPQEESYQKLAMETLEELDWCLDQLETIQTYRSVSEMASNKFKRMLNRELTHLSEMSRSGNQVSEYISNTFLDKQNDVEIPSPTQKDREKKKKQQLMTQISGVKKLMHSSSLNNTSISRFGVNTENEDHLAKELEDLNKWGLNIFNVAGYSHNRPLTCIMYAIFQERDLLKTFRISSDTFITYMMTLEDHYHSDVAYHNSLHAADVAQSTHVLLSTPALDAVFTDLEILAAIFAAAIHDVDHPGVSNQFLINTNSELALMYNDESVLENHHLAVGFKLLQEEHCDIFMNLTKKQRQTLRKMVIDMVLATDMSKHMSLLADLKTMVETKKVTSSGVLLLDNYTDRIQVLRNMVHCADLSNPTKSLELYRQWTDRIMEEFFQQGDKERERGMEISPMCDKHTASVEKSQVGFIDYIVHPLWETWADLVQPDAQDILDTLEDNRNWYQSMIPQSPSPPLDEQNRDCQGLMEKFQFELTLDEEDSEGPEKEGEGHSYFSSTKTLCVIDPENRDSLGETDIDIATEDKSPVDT
Outline: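 The readout is membrane depolarisation from a cAMP-sensing CNG channel, detected with a potential dye at ex 535/em 590. Cells were HEK293-derived (endogenous PDE-IV) at 1000 cells/well, titrated up to 22.9 uM final.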

[8] = molecular target: Dual specificity protein kinase CLK4 (Homo sapiens) (UniProt Q9HAZ1); assay: qHTS Assay for Inhibitors of CDC-like Kinase 4 (Kinase-Glo Assay) (AID 1770); settings: recombinant Clk4, Kinase-Glo ATP depletion luminescence; series mostly up to 66.7 µM; note: nearly all actives have a fitted effect of over 65% in size; note: potency is the fitted concentration of half-maximal effect
Dual specificity protein kinase CLK4 (Homo sapiens), sequence (Q9HAZ1 whole entry, looked up): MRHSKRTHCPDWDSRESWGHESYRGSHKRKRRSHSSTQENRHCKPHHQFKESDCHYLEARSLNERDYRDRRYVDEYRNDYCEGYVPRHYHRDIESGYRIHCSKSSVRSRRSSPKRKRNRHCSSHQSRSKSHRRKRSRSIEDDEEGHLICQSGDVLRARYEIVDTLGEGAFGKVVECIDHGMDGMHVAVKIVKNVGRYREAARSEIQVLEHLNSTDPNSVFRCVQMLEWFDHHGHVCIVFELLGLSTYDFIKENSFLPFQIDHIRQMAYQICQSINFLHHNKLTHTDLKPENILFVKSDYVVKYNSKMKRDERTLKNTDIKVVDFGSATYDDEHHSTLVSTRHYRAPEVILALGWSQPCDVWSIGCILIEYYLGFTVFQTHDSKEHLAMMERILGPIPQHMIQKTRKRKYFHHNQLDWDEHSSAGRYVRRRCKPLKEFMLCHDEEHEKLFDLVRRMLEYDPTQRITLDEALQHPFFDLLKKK
Outline: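 25 nM Clk4 with 100 uM RS repeat peptide and 1 uM ATP (final) in Tris pH7.5, 10 mM MgCl2, 4.5 h at room temperature. Remaining ATP measured by Kinase-Glo luciferase luminescence.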

[9] = molecular target: Dual specificity protein kinase CLK4 (Homo sapiens) (UniProt Q9HAZ1); assay: qHTS Assay for Inhibitors of CDC-like Kinase 4 (ADP-Glo Assay) (AID 1771); settings: recombinant CLK4, ADP-Glo luminescence; series mostly up to 80 µM; note: nearly all actives have a fitted effect of over 70% in size; note: potency is the fitted concentration of half-maximal effect
Outline: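 Compounds are pin-transferred onto substrate mix (100 uM RS peptide, 1 uM ATP), then 25 nM Clk4 is added. After 1 hr at room temperature, ADP-Glo reagent runs 45 min, detection reagent 30 min, then luminescence is read.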

[10] = molecular target: Dual specificity protein kinase CLK4 (Homo sapiens) (UniProt Q9HAZ1); assay: qHTS Assay for Inhibitors of CDC-like Kinase 4 (ADP-FP Assay) (AID 1795); settings: Transcreener ADP fluorescence polarization; series mostly up to 50 µM; note: nearly all actives have a fitted effect of over 60% in size; note: potency is the fitted concentration of half-maximal effect
Outline: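 Recombinant Clk4 (6.25 nM) phosphorylated 100 uM RS repeat peptide with 1 uM ATP in 25 mM Tris pH 7.5, 10 mM MgCl2, 0.5 mM EGTA, 2.5 mM DTT, 0.01% Triton X-100 for 1 h. ADP was detected by Transcreener ADP2 competitive fluorescence polarization after 30 min at room temperature.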

[11] = molecular target: Ubiquitin carboxyl-terminal hydrolase 1 (Homo sapiens) (UniProt O94782); assay: Inhibitors of USP1/UAF1: Pilot qHTS (AID 504865); settings: purified USP1/UAF1, Ub-rhodamine cleavage fluorescence; series mostly up to 54.9 µM;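 note: rhodamine fluorescence freed from ubiquitin-rhodamine substrate followed over time; top concentration of the series differs between compounds; % is set by controls: 0 for no effect and ±100 for the full control effect; nearly all actives have a fitted effect of over 35% in size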
Ubiquitin carboxyl-terminal hydrolase 1 (Homo sapiens), sequence (O94782 whole entry, looked up): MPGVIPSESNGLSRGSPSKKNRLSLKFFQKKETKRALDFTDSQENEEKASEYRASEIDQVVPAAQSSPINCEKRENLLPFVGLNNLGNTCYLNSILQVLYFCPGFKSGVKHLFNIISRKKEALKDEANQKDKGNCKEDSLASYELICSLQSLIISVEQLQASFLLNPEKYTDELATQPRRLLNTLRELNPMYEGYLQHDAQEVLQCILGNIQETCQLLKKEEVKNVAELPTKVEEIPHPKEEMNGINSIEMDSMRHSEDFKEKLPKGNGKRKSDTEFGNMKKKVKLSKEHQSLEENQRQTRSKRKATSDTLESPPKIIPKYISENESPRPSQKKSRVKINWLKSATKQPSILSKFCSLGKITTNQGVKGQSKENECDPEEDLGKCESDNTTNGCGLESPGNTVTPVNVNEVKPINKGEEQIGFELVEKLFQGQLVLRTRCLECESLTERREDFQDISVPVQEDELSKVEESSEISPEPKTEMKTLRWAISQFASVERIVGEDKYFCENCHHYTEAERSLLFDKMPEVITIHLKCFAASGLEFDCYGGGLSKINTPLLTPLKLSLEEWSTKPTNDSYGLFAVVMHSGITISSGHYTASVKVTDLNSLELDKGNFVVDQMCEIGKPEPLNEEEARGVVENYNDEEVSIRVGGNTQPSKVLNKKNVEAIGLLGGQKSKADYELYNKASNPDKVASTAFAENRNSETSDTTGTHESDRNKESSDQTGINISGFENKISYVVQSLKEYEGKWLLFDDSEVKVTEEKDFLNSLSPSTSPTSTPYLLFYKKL
Outline: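 USP1/UAF1 complex at 1 nM preincubated 15 min at room temperature with compound, then Ub-Rho substrate added at 150 nM final. Fluorescence (480/540 nm) read kinetically in 50 mM HEPES pH 7.8, 0.5 mM EDTA, 1 mM TCEP, 0.1 mg/ml BSA, 0.01% Tween-20.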

[12] = Primary qHTS for small molecule stabilizers of the endoplasmic reticulum resident proteome: Secreted ER Calcium Modulated Protein (SERCaMP) assay (AID 1508630); settings: SH-SY5Y GLuc-SERCaMP (Gaussia luciferase released on ER calcium loss) secretion, thapsigargin, luminescence; series mostly up to 38.4 µM; note: % is set by controls: 0 for no effect and ±100 for the full control effect
Outline: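 The SH-SY5Y reporter protocol was run at 3 concentrations up to 38.3 uM (primary) or 11 concentrations (follow-up): 16 h compound, 100 nM thapsigargin for 4 h, then extracellular luciferase luminescence.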

[13] = molecular target: Glucocorticoid receptor (Homo sapiens) (UniProt P04150); assay: GR-EFC Redistribution (AID 451; calls by dose curve; note: potency is the fitted concentration of half-maximal effect); settings: CHO-K1 GR-EFC translocation, beta-gal luminescence, 2 h
Outline: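 CHO-K1 cells stably expressing nuclear-localized β-gal enzyme acceptor and GR fused C-terminally to the enzyme donor fragment; ligand-driven nuclear translocation restores β-gal by complementation. Compounds titrated up to 46 uM final, 2 h at 37 °C; luminescence read.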

CCNc1ncc2nc(-c3cc(F)cc(F)c3)c(=O)n(C3CC3)c2n1
inactive: Potency [1] > 11.4 µM | activity change, negative = inhibition [2] 29.9% | activity change, negative = inhibition [3] 23.3% | activity, negative = inhibition [4] 28.9% | Potency [5] > 9.22 µM | Potency [6] | Potency [7] | Potency [8] | Potency [9] | Potency [10] | Potency [11] | outcome [12]

Cc1ccccc1-c1cc(N2CCNCC2)ncn1
inactive: Potency [1] > 11.4 µM | activity change, negative = inhibition [2] 8.27% | activity change, negative = inhibition [3] 15.7% | activity, negative = inhibition [4] 8.55% | Potency [5] > 46 µM | Potency [13] > 46 µM | Potency [6] | Potency [7] | Potency [8] | Potency [9] | Potency [10] | Potency [11] | outcome [12]

FC(F)(F)c1ccccc1-c1cncnc1-n1ccnc1
inactive: Potency [1] > 11.4 µM | activity change, negative = inhibition [2] -6.84% | activity change, negative = inhibition [3] -7.53% | activity, negative = inhibition [4] 3.29% | Potency [5] > 46 µM | Potency [13] > 46 µM | Potency [6] | Potency [7] | Potency [8] | Potency [9] | Potency [10] | Potency [11] | outcome [12]

CN(C)c1ncc2nc(-c3cc(F)cc(F)c3)c(=O)n(C)c2n1
inactive: Potency [1] > 11.4 µM | activity change, negative = inhibition [2] 13.4% | activity change, negative = inhibition [3] 2.93% | Potency [5] > 9.22 µM | Potency [13] > 46 µM | Potency [6] | Potency [7] | Potency [8] | Potency [9] | Potency [10] | Potency [11] | outcome [12]

COc1ccc(-c2nc3cnc(N(C)C)nc3n(C3CC3)c2=O)cc1
inactive: Potency [1] > 11.4 µM | activity change, negative = inhibition [2] -0.159% | activity, negative = inhibition [4] 24.2% | Potency [5] > 9.22 µM | Potency [13] > 46 µM | Potency [6] | Potency [7] | Potency [8] | Potency [9] | Potency [10] | Potency [11] | outcome [12]

Cc1noc(C)c1-c1cncnc1-n1ccnc1
inactive: Potency [1] > 11.4 µM | activity change, negative = inhibition [2] 0.604% | activity change, negative = inhibition [3] -5.32% | activity, negative = inhibition [4] 12.7% | Potency [5] > 46 µM | Potency [13] > 46 µM | Potency [6] | Potency [7] | Potency [8] | Potency [9] | Potency [10] | Potency [11] | outcome [12]

COc1ccc(Oc2ncc3ncc(=O)n(-c4ccc(OC)cc4)c3n2)cc1
active: Potency [8] 2.82 µM | Potency [9] 2 µM | Potency [10] 4.47 µM
inactive: Potency [1] > 11.4 µM | activity change, negative = inhibition [2] -24.9% | activity change, negative = inhibition [3] -12.3% | activity, negative = inhibition [4] -13.9% | Potency [5] > 9.22 µM | Potency [13] > 46 µM | Potency [6] | Potency [7] | Potency [11] | outcome [12]

O=c1c(-c2ccc(F)cc2)nc2cncnc2n1Cc1ccc(F)cc1
inactive: Potency [1] > 11.4 µM | activity change, negative = inhibition [2] -9.76% | activity change, negative = inhibition [3] -10% | activity, negative = inhibition [4] -2.38% | Potency [5] > 9.22 µM | Potency [13] > 46 µM | Potency [6] | Potency [7] | Potency [8] | Potency [9] | Potency [10] | Potency [11] | outcome [12]

COc1ccc(-c2nc3cnc(N(C)C)nc3n(CCC#N)c2=O)cc1
inactive: Potency [1] > 11.4 µM | activity change, negative = inhibition [2] -7.19% | activity change, negative = inhibition [3] -5.15% | Potency [5] > 9.22 µM | Potency [13] > 46 µM | Potency [6] | Potency [7] | Potency [8] | Potency [9] | Potency [10] | Potency [11] | outcome [12]

CNc1ncnc2ccc(-c3ccc4c(c3)OCO4)cc12
active: Potency [8] 0.891 µM | Potency [9] 0.631 µM | Potency [10] 0.355 µM
inactive: Potency [1] > 11.4 µM | activity change, negative = inhibition [2] -8.86% | activity change, negative = inhibition [3] 15.3% | activity, negative = inhibition [4] 12.6% | Potency [5] > 46 µM | Potency [13] > 46 µM | Potency [6] | Potency [7] | Potency [11] | outcome [12]

COCCn1c(=O)c(-c2ccccc2)nc2cnc(N3CCOCC3)nc21
inactive: Potency [1] > 11.4 µM | activity change, negative = inhibition [2] -10.7% | activity change, negative = inhibition [3] 18.3% | activity, negative = inhibition [4] -4.75% | Potency [5] > 9.22 µM | Potency [13] > 46 µM | Potency [6] | Potency [7] | Potency [8] | Potency [9] | Potency [10] | Potency [11] | outcome [12]

COc1cccc(Cn2c(=O)c(-c3cccs3)nc3cnc(N4CCOCC4)nc32)c1
inactive: Potency [1] > 11.4 µM | activity change, negative = inhibition [2] 21.6% | activity change, negative = inhibition [3] 5.78% | Potency [5] > 9.22 µM | Potency [13] > 46 µM | Potency [7] | Potency [8] | Potency [9] | Potency [10] | Potency [11] | outcome [12]

O=c1c(CCc2ccccc2)nc2cnc(N3CCOCC3)nc2n1C1CC1
inactive: Potency [1] > 11.4 µM | activity change, negative = inhibition [2] -19.2% | activity change, negative = inhibition [3] 4.06% | activity, negative = inhibition [4] 3.71% | Potency [13] > 46 µM | Potency [6] | Potency [8] | Potency [9] | Potency [10] | Potency [11] | outcome [12]

COc1ncc2nc(-c3ccccc3)c(=O)n(C3CC3)c2n1
inactive: Potency [1] > 11.4 µM | activity change, negative = inhibition [2] -10.7% | activity change, negative = inhibition [3] 7.49% | activity, negative = inhibition [4] -13.4% | Potency [5] > 9.22 µM | Potency [13] > 46 µM | Potency [6] | Potency [7] | Potency [8] | Potency [9] | Potency [10] | Potency [11] | outcome [12]
